Assay outcomes as filed in PubChem BioAssay.
Sampled rows, rich in hits. Any-hit rate of the full collection: about 19%.
Lassa entry inh: qHTS for Inhibitors of binding or entry into cells for Lassa Virus. Lassa virus pseudotype entry inhibition, cell reporter. Potency, µM (series often up to 37.9 µM), hits mostly inhibitors. 1.2% of 300,000 active; calls by dose curve; tested in HEK293 cells; also: nearly all actives have a fitted effect of over 50% in size
CHX counter: Cycloheximide Counterscreen for Small Molecule Inhibitors of Shiga Toxin; max response, %; 12% of 300,000 active; cell reporter, cycloheximide protein synthesis inhibition counterscreen; in the data active = max response mostly above about 13%, no sharp cut-off; inactive = mostly below about 14%; also: read at 38.3 µM for the half of the compounds with a filed dose
Pf growth 48h: Primary qHTS for delayed death inhibitors of the malarial parasite plastid, 48 hour incubation. P. falciparum luciferase growth in erythrocytes, 48 h. Potency, µM (highest dose often 28.7 µM), most hits filed as inhibitors. 5.9% of 310,000 active
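Read-out is firefly luciferase luminescence from an integrated reporter in P. falciparum, so falling signal marks reduced parasite growth. Infected erythrocytes were at 2% hematocrit and 0.1% parasitemia (final) in Albumax-supplemented RPMI 1640.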
Pf growth 96h: Primary qHTS for delayed death inhibitors of the malarial parasite plastid, 96 hour incubation | 6.9% of 320,000 active | Potency, µM (series often up to 28.7 µM), most hits filed as inhibitors | AID 504834, 2011 | P. falciparum luciferase reporter growth, 96 h
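Two parasite generations (96 h, 37 C, 5% CO2) of compound exposure in infected erythrocytes (0.05% parasitemia, 2% hematocrit). Luciferase-reporter P. falciparum; decreased luminescence indicates inhibited growth, aimed at apicoplast-acting delayed death.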
MARV entry inh: qHTS for inhibitors of binding or entry into cells for Marburg Virus; Marburg virus pseudotyped entry inhibition, cell reporter; Potency, µM (doses to about 37.8 µM), most hits filed as inhibitors; 1.8% of 300,000 active; calls by dose curve; tested in HEK293 cells
Shiga inhibitor: A qHTS for Small Molecule Inhibitors of Shiga Toxin; Vero cells, Shiga toxin protein synthesis inhibition reporter; inhibition, % at 38.7 µM; 9.2% of 290,000 active; AID 2315, 2010; in the data active = inhibition mostly above about 28%, no sharp cut-off; inactive = mostly below about 43%
Of the large screens only hits and unclear results are named; the others gave an inactive call. Unless noted, calls follow the shape of the dose curve; as a rule, active = well fitted inhibition curve with a large enough effect; inconclusive = small, poorly fitted or top-dose-only effect, or another doubt; inactive = no such curve, though single readings can be large or run the other way.

C#CCOCCOCCOCCNc1nc(N2CCN(C(=O)[C@H]([C@@H](C)CC)n3cc(CCCCN)nn3)CC2)nc(N2CCN(C(=O)[C@H](C)n3cc(CCCN=C(N)N)nn3)CC2)n1	Pf growth 48h inconclusive (no result: Lassa entry inh, CHX counter, MARV entry inh, Shiga inhibitor)
Nc1[nH]n2c(=O)cc(-c3ccccc3)nc2c1N=Nc1ccc(S(N)(=O)=O)cc1	none
CC(C)(C)NS(=O)(=O)c1ccc(CCC(=O)Nc2ccc3c(c2)OCCO3)cc1	Pf growth 48h inconclusive, MARV entry inh inconclusive
COc1ccc(NC(=O)c2cc3c([nH]c4ccccc43)c(C)n2)cc1	Pf growth 48h inconclusive, Pf growth 96h 9.3µM
COc1ccccc1NC(=S)NCC1CCCO1 (stereo not drawn)	Pf growth 96h inconclusive
COc1cccc(/C=N/NC(=O)C(=O)NCc2ccco2)c1O	none
Cc1cccc2c(N)c3c(nc12)N(C)CC3	none (no result: Lassa entry inh, MARV entry inh)
CC(=O)c1c(C)n(Cc2ccccc2Cl)c2ccc(O)cc12	Pf growth 96h inconclusive
CC1CCc2c(sc3nc(SCC(=O)NCc4ccco4)nc(N)c23)C1 (stereo not drawn)	Lassa entry inh inconclusive, CHX counter 17, MARV entry inh inconclusive
Cc1ccccc1OCC(=O)O/N=C(\N)Cc1ccc(Cl)cc1	none (no result: Pf growth 48h)
Cc1[nH]c2ccccc2c1/C=N/Nc1ccccc1[N+](=O)[O-]	Lassa entry inh inconclusive, CHX counter 37, Pf growth 48h inconclusive, Shiga inhibitor 86
CCOc1ccc(CNc2ccc(N3CCOCC3)c(C(=O)O)c2)cc1	none
COc1ccc(N2C(=O)CCC(C(=O)Nc3cccc(C)n3)C2c2ccc(OC)c(OC)c2)cc1 (stereo not drawn)	Pf growth 96h inconclusive, MARV entry inh inconclusive
Cc1cc(-c2nnc(CCC(=O)NCc3ccc(OC(F)(F)F)cc3)o2)no1	CHX counter 16 (no result: Lassa entry inh, MARV entry inh)
COc1ccc(OC)c(-c2csc(N(C)C(=O)Cc3ccccc3)n2)c1	Pf growth 48h inconclusive, Pf growth 96h inconclusive, MARV entry inh inconclusive
OC(COc1ccccc1)CN1CCOCC1 (stereo not drawn)	Pf growth 96h 12µM
CCOC(=O)N/N=C/c1ccc(OCCSc2ccc(Cl)cc2)c(OCC)c1	Lassa entry inh inconclusive, Pf growth 48h 1.85µM, Pf growth 96h 3.29µM, MARV entry inh inconclusive
COC(=O)c1sccc1N/N=C/c1cccc(OC)c1O	Lassa entry inh inconclusive, CHX counter 19.4, MARV entry inh inconclusive
CC(C)CNC(=O)c1ccccc1NC(=O)c1ccccc1N(C)S(C)(=O)=O	none
NC(=O)N/N=C/c1ccccc1OCc1cccc2ccccc12	Pf growth 96h 13µM (no result: Lassa entry inh, MARV entry inh)
O=C(CCC(=O)Nc1ccc(F)cc1)N/N=C/c1ccncc1	none
CN(CC(=O)Nc1cccc(F)c1)C(=O)Cn1c(=O)oc2ccccc21	none (no result: Lassa entry inh, CHX counter, MARV entry inh, Shiga inhibitor)
COCCn1ccc2c(OCC(=O)NCc3ccccc3)cccc2c1=O	Lassa entry inh 1.6µM, Pf growth 48h inconclusive (no result: CHX counter, Shiga inhibitor)
CN(CC(=O)Nc1ccc(F)cc1)C(=O)CSc1nnc(Cc2ccccc2)o1	none (no result: CHX counter, Pf growth 48h, Pf growth 96h, Shiga inhibitor)
C=CCSc1nc2sc3c(c2c(=O)n1-c1ccccc1)CCN(C)C3	Pf growth 48h inconclusive, Pf growth 96h 0.59µM, MARV entry inh inconclusive
COc1ccc(N=NC2=C(O)CC(C)(C)CC2=O)cc1	CHX counter 47.0, Pf growth 96h inconclusive, Shiga inhibitor 124.5
COc1cc(C(=O)Nc2nc3ccccc3s2)ccc1OCc1c(C)noc1C	Lassa entry inh inconclusive, CHX counter 18, Pf growth 48h 12µM, Pf growth 96h inconclusive, MARV entry inh inconclusive
Fc1ccc(Br)cc1C1C=C(c2ccc(Br)cc2)Nc2nnnn21 (stereo not drawn)	none (no result: CHX counter, Pf growth 48h, Pf growth 96h, MARV entry inh, Shiga inhibitor)
COc1ccc(/C=C2\CCC(C3CCCC3)C2=O)cc1 (stereo not drawn)	Lassa entry inh inconclusive, CHX counter 51, Pf growth 96h inconclusive, MARV entry inh inconclusive, Shiga inhibitor 93
Cc1ccc(/C=C/C(=O)N2CCCN(C(=O)/C=C/c3ccc(C)cc3)CC2)cc1	CHX counter 16, Pf growth 96h inconclusive, MARV entry inh inconclusive
CN(C)c1ccc(/C=C/c2cccc[n+]2[O-])cc1	Lassa entry inh inconclusive, CHX counter 33, Shiga inhibitor 59
O=C(CCN=C1NS(=O)(=O)c2ccccc21)OCc1c(F)c(F)c(F)c(F)c1F	Pf growth 48h inconclusive (no result: CHX counter, Shiga inhibitor)
C=CCOc1ccc(/C=C2\SC(N)=NC2=O)cc1OC	none (no result: Lassa entry inh, MARV entry inh)
CC(=O)Nc1ccc(S(=O)(=O)N2CCC(C(=O)c3ccc(Cl)cc3)CC2)cc1	Lassa entry inh inconclusive, MARV entry inh inconclusive
C=CCNc1nc(NCc2ccccc2)c(C#N)c2c1CN(C)CC2	Pf growth 48h inconclusive, MARV entry inh inconclusive
O=C(OCc1nc2ccccc2s1)c1cc2ccccc2oc1=O	CHX counter 34, Shiga inhibitor 40 (no result: Lassa entry inh, MARV entry inh)
CCCC[C@]12Cc3ccccc3C(O1)c1c(cc(-c3ccccc3)oc1=O)O2	Pf growth 48h 0.43µM, Pf growth 96h 1.5µM, MARV entry inh inconclusive, Shiga inhibitor active (no result: Lassa entry inh)
Cc1noc(C)c1C(=O)Nc1cccc(S(=O)(=O)N2CCOCC2)c1	none (no result: Lassa entry inh, CHX counter, MARV entry inh, Shiga inhibitor)
O=C(NNc1nc2c(F)cc(F)cc2s1)C1=COCCO1	none
COc1cc(/C=C(/C#N)c2nc(-c3cc4ccccc4oc3=O)cs2)cc([N+](=O)[O-])c1O	Pf growth 48h 2.3µM, Pf growth 96h inconclusive (no result: Lassa entry inh, MARV entry inh)
CC(=O)Nc1ccc(NC(=O)c2ccccc2S(=O)(=O)c2ccccc2[N+](=O)[O-])cc1	Pf growth 96h inconclusive
O=C(CCN1CCN(CCO)CC1)Nc1ccc(Br)cc1	none (no result: MARV entry inh)
CC1CN(S(=O)(=O)c2cccc(C(=O)Nc3ccccc3N3CCCCC3)c2)CC(C)O1 (stereo not drawn)	Pf growth 48h 11.7µM, Pf growth 96h inconclusive, MARV entry inh inconclusive (no result: CHX counter, Shiga inhibitor)
C=CC(C)(C)c1[nH]cnc1/C=C1\NC(=O)C(C(C)C)NC1=O (stereo not drawn)	Pf growth 48h inconclusive, Pf growth 96h 2.08µM (no result: Lassa entry inh, MARV entry inh)
CN(Cc1ccccc1)C(=O)CSc1nnc(-c2cccc(Cl)c2)o1	none (no result: CHX counter, Pf growth 48h, Pf growth 96h, Shiga inhibitor)
O=C(O)CCCC(=O)N1N=C(c2ccccc2)CC1c1ccc2nccnc2c1 (stereo not drawn)	Pf growth 96h 3.7µM
CCCN1CCc2c(sc3nc(SC)n(-c4ccccc4)c(=O)c23)C1	Pf growth 48h 0.93µM, Pf growth 96h 0.74µM
CCOC(=O)c1ccc(NC(=O)CCCc2nc(-c3ccccc3Cl)no2)cc1	none (no result: CHX counter, Pf growth 48h, Pf growth 96h, Shiga inhibitor)
Cc1cccc2nc(C(=O)Nc3cc(Cl)ccc3-n3cncn3)cn12	none (no result: Lassa entry inh, CHX counter, MARV entry inh, Shiga inhibitor)
COc1cc(CC(=O)Nc2ccc3nc(C)sc3c2)cc(OC)c1OC	none
CNC(=O)CSc1nnc(-c2ccccc2)n1C	none (no result: Lassa entry inh, MARV entry inh)
O=S(=O)(/N=C(/c1ccccc1Cl)N1CCOCC1)c1ccccc1	Lassa entry inh inconclusive, Pf growth 96h inconclusive
Cc1cccc(Nc2ccc3nonc3c2[N+](=O)[O-])c1C	none
Cc1ccc(NC(=O)CC2Nc3ccccc3NC2=O)cc1Cl (stereo not drawn)	Lassa entry inh inconclusive, CHX counter 28, Pf growth 48h inconclusive, MARV entry inh inconclusive, Shiga inhibitor 108
CCc1ccc(-c2nc(CS(=O)CC(=O)NCCCN3CCC(C)CC3)c(C)o2)cc1 (stereo not drawn)	CHX counter 19, Pf growth 48h inconclusive (no result: Lassa entry inh, MARV entry inh)
